Screens: PubChem, University of Kansas High Throughput Screening Laboratory
Pf apPOL block: Pf-apPOL DNA polymerase inhibition; Recombinant Pf-apPOL, molecular beacon fluorescence, 1.5 h; hit rate 0.25% among 210,000; inhibition, % at 10 µM
mHTT CaM bind: disrupts binding of mutant huntingtin to calmodulin; P42858; AlphaScreen His-mHTT/GST-CaM binding, luminescence; inhibition, % at 15 µM; hit rate 3.6% among 190,000;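 further: 0% = both proteins with DMSO and 100% = one protein alone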
* marks the source's active call; other numbers are inactive results; . = no result shown. Sampled rows, rich in hits. Any-hit rate of the full collection: about 3.5%. No stated cut-off is given here; in the data, active means inhibition above about 50%; inactive means the rest.

SMILES	Pf apPOL block	mHTT CaM bind
CCCCN1C(=O)C(CC(=O)N(C)CCC)Sc2ncccc21 (stereo not drawn)	-5	-6
CC(=O)N1CCC(n2c(C)nc(C(=O)NCc3ccc(OC(C)C)cc3)c2C)CC1	-8	5
COc1cccc(C=C2SC(=S)N(CCCC(=O)O)C2=O)c1OC	-8	12
CC(C)NC(=O)C1CCN(c2nc3ccc(-c4ccccc4F)nc3s2)CC1	0	0
COc1ncc(C(=O)NCc2ccc(SC)cc2)cn1	-1	-3
Cc1ccc(NC(=O)C2(S(=O)(=O)c3ccc(Cl)cc3)CC2)cc1F	84*	-22
OCCOCCNc1ncnc2c1c(-c1ccccc1)cn2-c1cccc(C(F)(F)F)c1	0	23
CC1=NN(c2ccc(Br)cc2)C(=O)/C1=C/c1ccc(N(C)C)cc1	3	37
O=C(Nc1nnc(COc2ccccc2)o1)c1cc(Cl)sc1Cl	-257	56*
COc1ccc(S(=O)(=O)NCc2ccc(CNS(=O)(=O)c3ccc(OC)cc3)cc2)cc1	-2	59*
NS(=O)(=O)c1ccc2c(c1)C1C=CCC1C(c1ccc(Br)cc1)N2 (stereo not drawn)	3	84*
O=C(CCn1cnc2ccccc2c1=O)Nc1cccc(-c2ccn[nH]2)c1	-4	-10
COc1ccc(NCc2ccc([N+](=O)[O-])s2)cc1OC	4	65*
O=C1OC(c2cccc([N+](=O)[O-])c2)=N/C1=C\c1cccs1	-2	13
CC1=NN(c2cc(Cl)cc(Cl)c2)C(=O)/C1=C/c1cccn1-c1ccc(S(N)(=O)=O)cc1	-4	52*
CC1=C(C(=O)Nc2ccccc2F)C(c2cccnc2)C2=C(CC(C)(C)CC2=O)N1 (stereo not drawn)	-9	-2
N#C/C(=C\c1ccc(Br)cc1)c1nc(C2CC2)cs1	-3	-41
CCN1c2cc(C)ccc2-n2cccc2C12CCN(C(=O)c1ccccc1OC)CC2	-4	9
COc1ccc(C2CC(O)(c3ccccc3)Oc3c(C)ccc(C(C)C)c32)cc1 (stereo not drawn)	2	55*
COc1ccc(C=C2SC(=S)N(CCc3ccc(O)cc3)C2=O)c(OC)c1	2	77*
O=C(Cn1nc(-c2cccs2)ccc1=O)Nc1nccs1	8	-9
CCN1C(=O)NC(=O)/C(=C/c2cn(CCOc3ccccc3C)c3ccccc23)C1=O	-3	61*
Cc1ccc(C2=NNC(c3ccccc3)=Nc3ccccc32)cc1	.	-4
CC1CCN(S(=O)(=O)c2ccc(C(=O)Nc3nc4c(s3)Cc3ccccc3-4)cc2)CC1	-10	10
CCSc1nnc2c(n1)OC(c1ccccn1)Nc1ccc(Br)cc1-2 (stereo not drawn)	0	10
SMILES	Pf apPOL block	mHTT CaM bind
CCN1CCN(S(=O)(=O)CCNC(=O)CCc2ccc(OC)cc2)CC1	-6	-15
O=S(=O)(c1ccccc1)N1CCC(c2noc(-c3ccc(Cl)cc3)n2)CC1	-4	5
Clc1nc(NCc2ccco2)nc(Oc2ccccc2)n1	-5	53*
CN1CCN(c2ccc(C(=O)c3ccc(Cl)cc3)cc2[N+](=O)[O-])CC1	-7	62*
CC1=NN(c2ccccc2)C(=O)/C1=C/c1ccccc1	-5	17
CC(=O)Nc1ccc(OCc2cn(CC(=O)c3ccc(O)cc3)nn2)cc1	34	52*
CCN(CC)C(=NS(=O)(=O)c1cc(C)ccc1C)c1ccccc1	3	6
Cc1ccc2c(c1)/C(=C/c1ccc3c(c1)OCO3)c1cccnc1-2	-4	52*
O=C(O)c1ccc2c3c1C1C=CCC1CN3CC1CC=CC21 (stereo not drawn)	12	16
CCC(C)NC(=O)N1CCC2(CC1)Nc1cc(F)ccc1-n1cccc12 (stereo not drawn)	-3	37
CCOc1ccccc1CN1CCC(C(=O)N2CCc3ccccc3C2)CC1	-1	4
Cn1c(N2CCC(C(=O)N3CCN(c4ccc(Cl)cc4)CC3)CC2)cc(=O)n(C)c1=O	-1	50
Cn1ccnc1C(O)c1cc(C(C)(C)C)c(O)c(C(C)(C)C)c1 (stereo not drawn)	-7	18
Cc1cc(O)cc2c1C(=O)C(=Cc1cccs1)O2	-8	1
Cc1cccc(N(C)C(=O)CN2C(=O)NC3(CCC(C(C)(C)C)CC3)C2=O)c1 (stereo not drawn)	-5	1
O=C(c1cc2ccccc2[nH]1)N1CCCN(c2cc(-c3ccc4c(c3)OCO4)[nH]n2)CC1	-7	56*
FC(F)(F)c1ccc(C=NN2CCOCC2)c(Cl)c1	-2	.
CC(NC(=O)c1cc2c(n1C)CCN(Cc1ccccc1)C2)c1ccccn1 (stereo not drawn)	-2	20
COc1ccc(Oc2cccc(F)c2CNC(=O)Nc2ccccc2)cc1	-3	.
O=C1C(Nc2ccccc2)=CC(=NS(=O)(=O)c2cccs2)c2ccccc21	0	92*
COc1cc(NS(=O)(=O)c2ccc3[nH]c4c(c3c2)CCCC4)cc(OC)c1OC	-4	83*
Cc1ccc2c(c1)c1c3n2CCN(C(=O)CN2CCN(C(=O)c4ccco4)CC2)C3CCC1 (stereo not drawn)	-1	57*
Cc1ccc(NC(=O)N2CCC(N3CCN(Cc4cccc(C)c4)C3=O)CC2)cc1	-6	9
CCCCCCN1C[C@H](n2cc(C3CC3)nn2)[C@@H](O)C[C@@H]1c1ccc(C)cc1	-2	77*
O=S1(=O)[C@H]2C[C@@H]3CC[C@@]2(CN1Cc1ccccc1)O3	2	-8
SMILES	Pf apPOL block	mHTT CaM bind
O=C(NC(Nc1ccc(Cl)cc1)C(=O)c1ccccc1)c1cccs1 (stereo not drawn)	-3	81*
COc1ccccc1C1CC(c2cccc(C)c2)=NN1C(=O)CN1CCCCC1 (stereo not drawn)	-2	45
Cc1ccc(C)c(CN2C(=O)NC3(CCN(C(=O)c4cc(C)ccc4C)CC3)C2=O)c1	-4	2
O=C(Cn1nc2c(c1NC(=O)c1cnccn1)CSC2)NCc1ccco1	-20	85*
COc1ccc(Br)cc1C=C1Oc2c(ccc(O)c2CN2CCN(CCO)CC2)C1=O	-1	25
O=C1C2C3c4ccccc4C(c4ccccc43)C2C(=O)N1CCc1c[nH]c2ccccc12 (stereo not drawn)	-89	100*
CN1CCCc2cc(C(CNC(=O)C(=O)Nc3ccc4c(c3)OCCO4)N(C)C)ccc21 (stereo not drawn)	-10	37
Cc1ccc(Nc2nc(-c3ccc(F)cc3)cs2)cc1C	-1	98*
CCCN1CCCc2cc(CCNC(=O)C(=O)Nc3cccc(SC)c3)ccc21	-2	65*
Cc1ccc(Cl)c(OCC2C[N+]34CCO[B-]3(OCC4)O2)c1 (stereo not drawn)	11	-3
COc1ccc(Cl)cc1NC(=O)c1cc(S(=O)(=O)NC2CCCCC2C)ccc1F (stereo not drawn)	40	7
CCOc1ccc2noc3c2c1C(=O)c1ccccc1-3	-4	11
O=C1C(c2ccccn2)=C(O)c2ccccc21	1	4
COc1ccc(CNC(=O)C2(C)CCCN(C(=O)c3ccccc3Br)C2)cc1 (stereo not drawn)	6	1
CCN1CCN(C(=O)c2cc3ccsc3n2Cc2cccc(OC)c2)CC1	0	36
CN(Cc1ccccc1)S(=O)(=O)c1cc(C(=O)Nc2ccc(F)c(F)c2)ccc1F	27	-1
CCC1=NN(C(=O)c2ccc(I)cc2)C(O)(C(F)(F)F)C1 (stereo not drawn)	3	15
